Rows were chosen to be rich in hits. Some 2.5% of all compounds tested hit in one or more screens of this group.
Cruzain inh noDet: inhibitors of Trypanosoma cruzi cruzain without detergent; P25779; purified cruzain, Z-FR-AMC fluorescence, no detergent; Potency, µM, hits mostly inhibitors; 2.3% of 200,000 active; AID 1476; also: nearly all actives have a fitted effect of over 40% in size
Target sequence (P25779 123-467 limits assumed): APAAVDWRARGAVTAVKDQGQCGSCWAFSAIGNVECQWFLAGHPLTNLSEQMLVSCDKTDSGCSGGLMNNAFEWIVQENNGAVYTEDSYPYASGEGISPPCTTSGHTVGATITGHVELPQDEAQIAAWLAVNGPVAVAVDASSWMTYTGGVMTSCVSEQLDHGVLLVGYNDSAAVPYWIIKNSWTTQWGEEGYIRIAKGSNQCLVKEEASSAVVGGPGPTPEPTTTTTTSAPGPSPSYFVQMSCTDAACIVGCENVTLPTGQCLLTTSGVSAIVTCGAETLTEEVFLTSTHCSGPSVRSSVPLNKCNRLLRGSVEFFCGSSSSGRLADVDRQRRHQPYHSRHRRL
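Detergent-free condition (0.00005% Triton X-100) in acetate buffer pH 5.5 with DTT. 1.5 nM enzyme and compound were pre-mixed 15 min, then 2 uM Z-FR-AMC substrate added; reaction progress from fluorescence change between first and third reads (60 s).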
Cruzain inh Det: inhibitors of Trypanosoma cruzi cruzain with detergent. purified cruzain, Z-FR-AMC fluorescence, 0.01% Triton. Potency, µM, actives largely listed as inhibitors. P25779. AID 1478. 0.43% of 200,000 active; also: nearly all actives have a fitted effect of over 40% in size
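15 min RT preincubation of 1.5 nM cruzain with compound, then 2 uM Z-FR-AMC added; kinetic AMC fluorescence, 60 s delta. Triton X-100 0.01%, pH 5.5.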
Numbers stand for hits. Calls follow the shape of the dose curve; as a rule, active = well fitted curve in the direction sought with a large enough effect; inconclusive = small, poorly fitted or top-dose-only effect, or another doubt; inactive = no such curve, though single readings can be large; an effect the other way counts as inactive or inconclusive.

`Cc1cccc(C2=NN(c3ccccc3)[C@H](CO)[C@H]2c2ccc(Cl)cc2)c1` gave Cruzain inh noDet 35µM and Cruzain inh Det inactive.
Screening Cc1ccc(NS(=O)(=O)c2cc([N+](=O)[O-])ccc2NNC(=S)Nc2cccc(Cl)c2)c(C)c1 returned Cruzain inh noDet inactive and Cruzain inh Det 20µM.
COc1ccc(S(=O)(=O)Nc2ccc3c(c2)OCO3)cc1 was read as Cruzain inh noDet inactive and Cruzain inh Det inactive.
`CCc1nnc(N/N=C/c2c(Cl)cccc2Cl)n1N` gave Cruzain inh noDet inactive and Cruzain inh Det inactive.
Clc1ccc(NCc2nc3ccccc3n2CCOc2ccccc2)cc1 was read as Cruzain inh noDet inactive and Cruzain inh Det inactive.
`COc1ccc2c(c1)[N+](=O)C(/C(C)=N/NC(N)=S)=C(C)[N+]2=O` gave Cruzain inh noDet inactive and Cruzain inh Det inactive.
`Cc1c(C)c2cc3c(c(C)c2oc1=O)OCN(CCc1ccc(F)cc1)C3` gave Cruzain inh noDet inactive and Cruzain inh Det inactive.
For Cc1ccc(-c2nnc3ccccc3c2C(=O)Nc2ccc(F)cc2)cc1 the results were Cruzain inh noDet inactive and Cruzain inh Det inactive.
COc1ccc(C(c2c(C)[nH]n(C(N)=S)c2=O)C(C#N)C#N)cc1 (stereo not given) was read as Cruzain inh noDet inactive and Cruzain inh Det inactive.
CCOc1ccc(NC(=O)c2nn(C)c3c2CS(=O)(=O)c2ccccc2-3)cc1 was read as Cruzain inh noDet inactive and Cruzain inh Det inactive.
Cc1cc(C)c(NC(=O)CSc2n[nH]c(-c3ccccc3Cl)n2)c(C)c1 was read as Cruzain inh noDet inactive and Cruzain inh Det inactive.
For CN1CCN(C(=S)Nc2ccc(Cl)cc2Cl)CC1 the results were Cruzain inh noDet 1.6µM and Cruzain inh Det inactive.
For O=C(Nc1ccc(F)c(Cl)c1)C1CCCN(c2ncnc3onc(-c4ccc(F)cc4)c23)C1 (stereo not given) the results were Cruzain inh noDet inactive and Cruzain inh Det inactive.
For CC(C)=NNc1nc(-c2ccccc2)cs1 the results were Cruzain inh noDet inactive and Cruzain inh Det inactive.
`c1ccc(N2CCN(c3nc4ccccc4n4nnnc34)CC2)cc1` gave Cruzain inh noDet 25µM and Cruzain inh Det inactive.
Screening CCCCOC(=O)c1ccc(-c2ccc(/C=N/NC(=S)NCC)o2)cc1 returned Cruzain inh noDet 25.1µM and Cruzain inh Det inactive.
`COC(=O)CN(C#N)c1nc(SC)nc(N(C)C)n1` gave Cruzain inh noDet 12.6µM and Cruzain inh Det 15.8µM.
Screening CCCOc1ccc(C(=O)Nc2ccc3oc(-c4ccc5ccccc5c4)nc3c2)cc1 returned Cruzain inh noDet inactive and Cruzain inh Det inactive.
For CCCCNc1nc2c(S(=O)(=O)c3ccc(C)cc3)nnn2c2ccsc12 the results were Cruzain inh noDet inactive and Cruzain inh Det inactive.
CCS(=O)(=O)N1Cc2ccccc2CC1C(=O)Nc1nnc(SCc2ccc(C#N)cc2)s1 (stereo not given) was read as Cruzain inh noDet 25µM and Cruzain inh Det inactive.
CSc1ccc(CNCc2c(C(=O)O)c(C)n(Cc3ccc(F)cc3Cl)c2C)cc1 was read as Cruzain inh noDet inactive and Cruzain inh Det inactive.
CCCCOc1cccc(C(=O)N(Cc2ccc(C)o2)c2ccccn2)c1 was read as Cruzain inh noDet inactive and Cruzain inh Det inactive.
Screening COc1ccc(CCNC(=O)c2cc3sccc3n2Cc2ccc(Cl)cc2)cc1OC returned Cruzain inh noDet inactive and Cruzain inh Det inactive.
Screening CC(C)(C)C1CCC2(CC1)CCN(CCCN1CCOCC1)CC2 returned Cruzain inh noDet inactive and Cruzain inh Det inactive.
Screening CCOC(=O)c1ccc(-c2ccc(/C=C(\C#N)C(=O)Nc3c(C)cccc3Cl)o2)cc1 returned Cruzain inh noDet inactive and Cruzain inh Det inactive.
Screening Cc1cccc(CSc2nc3ccncc3n2CC(=O)Nc2ccc(C)c(C)c2)c1 returned Cruzain inh noDet inactive and Cruzain inh Det inactive.
O=C(COC(=O)CCOc1ccccc1)Nc1ccc(Cl)cn1 was read as Cruzain inh noDet inactive and Cruzain inh Det inactive.
`Cc1c(Cl)cccc1NC(=O)Cn1cc2c(n1)CCCC2` gave Cruzain inh noDet inactive and Cruzain inh Det inactive.
CC(=O)c1ccc(NC(=O)CSc2nccn2Cc2ccco2)cc1 was read as Cruzain inh noDet inactive and Cruzain inh Det inactive.
O=C(NCCc1nc2ccccc2[nH]1)c1ccco1 was read as Cruzain inh noDet 13µM and Cruzain inh Det inactive.
For CCc1ccc(Oc2nc3c(C)cccn3c(=O)c2/C=C(\C#N)c2nc3ccccc3[nH]2)cc1 the results were Cruzain inh noDet inactive and Cruzain inh Det inactive.
For CCc1c(C)sc(NC(=O)c2cc(-c3ccc(OC)cc3)on2)c1C#N the results were Cruzain inh noDet inactive and Cruzain inh Det inactive.
CN(c1ccc(OCC(=O)Nc2nc(-c3ccccc3)cs2)cc1)S(=O)(=O)c1ccc(F)cc1 was read as Cruzain inh noDet 7.9µM and Cruzain inh Det inactive.
`Cc1nn(C)c2c1c(C(F)(F)F)cc(=O)n2CC(=O)NC(C)(C)C` gave Cruzain inh noDet inconclusive and Cruzain inh Det inactive.
`CC1=C(C(=O)Nc2ccccc2)C(c2ccccc2Cl)n2ncc(C(=O)Nc3cccc(C)c3)c2N1` (stereo not given) gave Cruzain inh noDet 20µM and Cruzain inh Det inactive.
`COc1ccc(CNC(=O)c2cc(Nc3ccccc3C)nc3ccccc23)cc1` gave Cruzain inh noDet 25µM and Cruzain inh Det inactive.
`Cc1ccc(S(=O)(=O)CCC(=O)OCC(=O)c2c[nH]c3ccccc23)cc1` gave Cruzain inh noDet 20µM and Cruzain inh Det inactive.
`Cc1ccc(SCc2cc(=O)[nH]c(/N=C(\N)Nc3cccc4ccccc34)n2)cc1` gave Cruzain inh noDet 32µM and Cruzain inh Det inactive.
`COc1ccc(-c2cc(C(F)(F)F)nc(SCC(=O)N3CCCCC3)n2)cc1` gave Cruzain inh noDet inactive and Cruzain inh Det inactive.
`Cc1ccc(NC(=O)CN2C(=O)C3(SCC(=O)N3c3cccc(Cl)c3)c3ccccc32)cc1C` (stereo not given) gave Cruzain inh noDet 20µM and Cruzain inh Det inactive.
CCc1ccccc1NC(=O)CSc1nc2c(c(-c3ccco3)c1C#N)CCCC2 was read as Cruzain inh noDet inactive and Cruzain inh Det inactive.
COc1ccc2c(c1)CC/C(=C/c1ccco1)C2=O was read as Cruzain inh noDet 20µM and Cruzain inh Det 22µM.
Screening CCCN(CCC)S(=O)(=O)c1ccc(C(=O)NNc2nc(-c3ccccc3)c3cc(Br)ccc3n2)cc1 returned Cruzain inh noDet 10µM and Cruzain inh Det inactive.
`CCOc1ccccc1C(=O)N(Cc1ccc(N(C)C)cc1)CC1CCCO1` (stereo not given) gave Cruzain inh noDet inactive and Cruzain inh Det inactive.
For COc1cccc(-n2ccnc2SCC(=O)Nc2cccc3ccccc23)c1 the results were Cruzain inh noDet inactive and Cruzain inh Det inactive.
CN(C)C(=O)c1ccc(-c2ccc3ncnc(N4CCC(C(=O)O)CC4)c3c2)cc1 was read as Cruzain inh noDet inactive and Cruzain inh Det inactive.
`Fc1ccc(CSc2ncnc3c2oc2ccccc23)cc1` gave Cruzain inh noDet inactive and Cruzain inh Det inactive.
COc1ccc(-c2csc(/C(C#N)=C/Nc3ccc4c(c3)OCCO4)n2)cc1 was read as Cruzain inh noDet 12.6µM and Cruzain inh Det inactive.
Screening Cc1ccc(NC(=O)CN2C(=O)NC3(CCC(C)CC3)C2=O)c(Cl)c1 (stereo not given) returned Cruzain inh noDet inactive and Cruzain inh Det inactive.
